Screening results deposited in PubChem BioAssay by University of Kansas High Throughput Screening Laboratory.
mHTT-CaM PPI inh = disrupts binding of mutant huntingtin to calmodulin; AlphaScreen His-mHTT/GST-CaM binding, luminescence; hit rate 3.6% among 190,000; AID 1671202; inhibition, % at 15 µM;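 note: 0% = both proteins with DMSO and 100% = one protein alone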
Pf apPOL block = Pf-apPOL DNA polymerase inhibition | Recombinant Pf-apPOL, molecular beacon fluorescence, 1.5 h | inhibition, % at 10 µM | hit rate 0.25% among 210,000
Starred values were filed as active, the others as inactive; i = inactive; . = no result given; ! = repeats disagree. Rows were chosen to be rich in hits. Some 3.6% of all compounds tested hit in one or more screens of this group. Cut-off read from the data, not from the text of the source: active = inhibition above about 50%; inactive = the rest.

SMILES | mHTT-CaM PPI inh | Pf apPOL block
O=C(c1ccccc1)N1CCC(CCNS(=O)(=O)c2ccc(Cl)cc2)CC1 | 55.3* | 5.2
CC(C)CC(=O)Nc1ccc([N+](=O)[O-])c(NC(=O)CC(C)C)c1 | 1.3 | -20.0
COc1cc2c(cc1OC)C(NN)=NC(C)(C)C2 | 14.1 | -2.4
CCC(=O)Nc1nc(C)c(-c2csc(Nc3cccc(C(C)=O)c3)n2)s1 | 9.8 | -4.7
CCn1cc(/C=C2\C(=O)NC(=O)N(c3ccc(C)cc3)C2=O)c2ccccc21 | 53.0* | 47.4
N#C/C(=C\c1ccc(O)cc1O)c1nc2ccccc2[nH]1 | 72.3* | -0.1
CCCCCCNC(=O)N1C/C=C\C(c2ccc(OC)cc2)N(Cc2ccc(F)cc2)C(=O)C1 (stereo not given) | 48.2 | -3.8
CN1c2ccccc2C(C)(C)C12C=Cc1cc(Br)cc([N+](=O)[O-])c1O2 (stereo not given) | . | -499.2
N#CC1=C(N)OC(c2ccccc2)=C(n2cnc([N+](=O)[O-])n2)C1c1ccccc1 (stereo not given) | 75.4* | 2.5
COc1ccc(C2CC(O)(c3ccccc3)Oc3cc(OC)ccc32)cc1 (stereo not given) | 80.5* | -3.0
O=C(c1cccc(F)c1)N1CCC(n2c(-c3ccco3)nc3cccnc32)C1 (stereo not given) | 32.7 | -4.8
O=C1NC(=Nc2ccccc2Cl)S/C1=C/c1cccc([N+](=O)[O-])c1 | 88.0* | -1.6
CC1=NN(c2ccc(C)c(C)c2)C(=O)/C1=C/c1ccc(N(C)C)c([N+](=O)[O-])c1 | 1.0 | -4.5
Cc1ccc(N2CCN(C(=O)c3ccc(Cl)cc3)C(C)C2=O)cc1Cl (stereo not given) | 2.1 | -3.9
COc1cc(C(=O)Nc2nc3ccccc3n2C)cc(OC)c1OC | 57.1* | -10.3
O=C(O)CC(CC(=O)Nc1ccc(C(=O)O)cc1)c1ccccc1 (stereo not given) | -4.8 | 94.4*
O=C(Nc1ccc(Cl)c(Cl)c1)c1ccc(F)c(S(=O)(=O)NCc2ccco2)c1 | 64.0* | -4.4
O=C(Nc1ccccc1O)c1ccccc1Cl | -7.5 | 3.5
COc1ccccc1CNc1ncnc2c1cnn2-c1ccc(C)cc1C | 15.0 | -0.2
O=S(=O)(NCc1ccccn1)c1cc(Br)c(Br)s1 | -6.0 | -3.7
CCOc1ccc(NC(=O)CSc2nnc(-c3ccco3)c(-c3ccco3)n2)cc1 | 82.0* | -2.6
COc1cccc(Oc2coc3cc(OC(=O)c4ccccc4)ccc3c2=O)c1 | -1.1 | -13.4
O=C(CSc1nnc(-c2ccco2)c(-c2ccco2)n1)Nc1ccc2c(c1)OCO2 | 75.0* | -2.7
Cc1cccc(N=Cc2c(O)n(-c3c(C)cc(C)cc3C)c(=O)[nH]c2=O)c1 | 19.0 | -4.5
c1cc(N2CCCC2)ccc1-c1noc(C2CCC2)n1 | 0.3 | -2.5
SMILES | mHTT-CaM PPI inh | Pf apPOL block
O=C(Nc1ccc2c(c1)OCCO2)c1ccc(Br)cc1 | 95.5* | 1.1
COc1cccc(-c2noc(C3CCCN3C(=O)NCc3ccc(C)cc3)n2)c1 (stereo not given) | 19.0 | 1.1
Cc1cccc(C(=O)Nc2ccc(Cl)cc2F)c1 | -8.3 | -1.4
C=CCNC(=O)c1cc2c(=O)n3cccc(C)c3nc2n(CCOCCO)c1=N | -1.0 | -3.5
COc1cccc(N2C(=O)NC3CC2(C)Oc2ccccc23)c1 (stereo not given) | 88.0* | -3.8
Cc1nc2ccccc2n1C(=O)c1ccc(F)cc1 | -6.8 | -5.6
COC(C(=O)Nc1ccccc1C(=O)NC(C)C)c1ccccc1 (stereo not given) | -4.1 | 0.7
Cc1cc(O)c(N=Cc2cc3c(cc2[N+](=O)[O-])OCO3)cc1C | 70.0* | 2.0
O=C(CSc1ccc(F)cc1)N(Cc1ccsc1)C1CC1 | -20.8 | -1.3
O=C(c1ccc2nc(-c3ccco3)c(-c3ccco3)nc2c1)N(CCO)c1ccccc1 | 66.8* | 1.9
Cc1c(Cl)ccc(S(=O)(=O)N2CCN(CCO)CC2)c1Cl | -4.2 | -6.4
COc1cc(OC)c(OC)cc1/C=C1\Cc2ccccc2C1=O | 0.0 | -5.4
Cc1ccccc1C(=O)N1CCc2c(c(C(=O)NCc3ccccc3)nn2C)C1 | 11.5 | -16.4
COc1ccccc1C=C1Oc2c(ccc(O)c2CN2CCN(CCO)CC2)C1=O | 6.3 | -2.6
Cc1ccc(-n2c(SCc3ccccc3)nc(O)cc2=O)cc1 | 26.3 | -1.0
Cn1cccc1CN(C(=O)NCc1cccs1)C1CC1 | -0.2 | -8.2
COc1ccc(NC(c2ccccc2)c2ccncc2)cc1 (stereo not given) | 2.6 | -3.0
COc1cc(OC)c2c(C)cc(=O)oc2c1C(CCN1CCCC(C)C1)c1ccc(N(C)C)cc1 (stereo not given) | 79.2* | -8.1
COc1ccc(C2=NN(CN3C(=O)C(=O)c4ccccc43)C(c3cccc([N+](=O)[O-])c3)C2)cc1 (stereo not given) | 96.0* | -2.9
CC1=NN(c2ccc(Br)cc2)C(=O)/C1=C/c1ccc(-c2ccc3c(c2)C(=O)NC3=O)o1 | 6.0 | -1.3
Cc1oc2ccn(Cc3ccccc3F)c(=O)c2c1C(=O)N1CCCC(C)C1 (stereo not given) | 11.1 | -1.2
COCCn1cc2c3c(cccc31)CN(C(=O)NCc1ccc(OC)cc1)CC2 | 8.7 | 2.1
Cc1cc(OCC(O)CNC(C)c2ccccc2)ccc1Cl (stereo not given) | 100.0* | -4.1
Nc1ccc(NC(=O)c2ccc(Cl)cc2Cl)c(Cl)c1 | -2.8 | -0.6
CC(=O)c1ccc2c(c1)C1C=CCC1C(c1cc3c(cc1Br)OCO3)N2 (stereo not given) | 28.0 | -3.3
SMILES | mHTT-CaM PPI inh | Pf apPOL block
COc1ccc(-c2cc(-c3ccc(Cl)cc3)n3ncnc3n2)cc1OC | 1.2 | 0.2
COc1ccc(Oc2ccc(C(F)(F)F)cc2NC(=O)c2nc(-c3ccccc3)oc2C)cc1 | . | -5.4
Cc1cc(C)n(C(CC(=O)O)C(=O)O)n1 (stereo not given) | -3.4 | 0.4
COc1cccc(COC2CCCN(C(=O)c3cccs3)C2)c1 (stereo not given) | -3.9 | -3.2
CCN(CC)c1ccc(/C=C2\N=C(SC)SC2=O)cc1 | 64.0* | -5.0
Cc1ccc2ncn(C3CCN(C(=O)COc4ccccc4)CC3)c2c1 | -6.5 | -4.9
OC(c1ccc2c(c1)OCO2)c1nccc2ccccc12 (stereo not given) | 5.0 | -6.6
CN(C)c1ccc(NC(=O)c2ccncc2)cc1 | 70.4* | 1.0
COc1ccc(C(=O)Nc2nc3n(n2)C(c2ccccc2)C=C(c2ccc(Cl)cc2)N3)cc1 (stereo not given) | 62.0* | -0.2
CCC(C)NC(=O)CSc1nc2ccsc2c(=O)n1Cc1ccc2c(c1)OCO2 (stereo not given) | 1.0 | 4.6
Cn1ccc2c(-c3cccc4ccccc34)cc3c(c21)C1CCC3C1 (stereo not given) | 1.2 | -1.8
O=C(Cn1cc(-c2ccccc2)oc1=O)NCc1ccncc1 | -2.8 | -3.8
CN(CC(=O)NC1CCCCC1)S(=O)(=O)c1ccc2[nH]c3c(c2c1)CCCC3 | 96.8* | 0.3
O=C(CSc1ncn[nH]1)Nc1ccc([N+](=O)[O-])cc1 | 1.4 | -2.4
OC(CNCCOc1ccccc1)Cn1c2ccccc2c2ccccc21 (stereo not given) | 85.1* | .
